Measured values reported in PubChem BioAssay (NCI).
This is part of a sample that, as a whole, favours compounds with a hit. Of some 79,000 tested, about 15% had one in any assay. Cut-off read from the data, not from the text of the source: active = growth inhibition above about 70%; inactive = the rest.

Columns and labels:
[1] = NCI Yeast Anticancer Drug Screen. Data for the rad50 strain (AID 155);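 note: 0% = growth of vehicle-only cultures of the same strain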; details: S. cerevisiae rad50 strain growth inhibition; at 50.0 µM; stronger effect = higher value
How it was run: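 Growth of the mutant yeast was measured after compound exposure and referenced to vehicle-treated cultures.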

[2] = NCI Yeast Anticancer Drug Screen. Data for the mec2-1 strain (AID 157); details: S. cerevisiae mec2-1 strain, at 50.0 µM, stronger effect = higher value
How it was run: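 Using mec2-1 yeast: add compound, measure growth, express inhibition versus vehicle-treated cultures.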

[3] = NCI Yeast Anticancer Drug Screen. Data for the sgs1 mgt1 strain (AID 161);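 note: 0% = growth of cultures given vehicle only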; details: S. cerevisiae sgs1 mgt1 strain, at 50.0 µM, stronger effect = higher value
How it was run: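 Compounds are added to genetically altered yeast, and growth is compared with cultures given vehicle alone to give percent inhibition.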

[4] = NCI Yeast Anticancer Drug Screen. Data for the cln2 rad14 strain (AID 165);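 note: 0% = growth equal to vehicle treated cultures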; details: S. cerevisiae cln2 rad14 strain, at 50.0 µM, stronger effect = higher value
How it was run: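 Yeast strain cln2 rad14, bearing defects in cell cycle control and DNA repair, serves as the test system; values reflect growth inhibition compared with vehicle.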

[5] = NCI Yeast Anticancer Drug Screen. Data for the bub3 strain (AID 167); details: S. cerevisiae bub3 mutant strain, at 50.0 µM, stronger effect = higher value
How it was run: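 Whole-cell yeast assay. The mutant strain was incubated with compounds, and growth inhibition was determined by comparison with vehicle-treated cells.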

[6] = NCI Yeast Anticancer Drug Screen. Data for the mlh1 rad18 strain (AID 175); details: S. cerevisiae mlh1 rad18 strain growth inhibition; at 50.0 µM; stronger effect = higher value
How it was run: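 Steps: expose repair-defective yeast to compound; measure growth; express inhibition against vehicle-treated controls.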

Measured: growth inhibition

C(=C\C(SCc1ccccc1)SCc1ccccc1)/c1ccccc1
inactive: [1] -43% | [2] -60% | [3] -27.8% | [4] 3.55% | [5] -7.2% | [6] -35.6%

Cc1ccc(-c2nnc(C)o2)cc1
inactive: [1] 5.55% | [2] -6.65% | [3] -7.85% | [4] -35.6% | [5] 13.3% | [6] 6.2%

COc1ccc(-c2onc3ccc(Cl)cc23)cc1
inactive: [1] -9.1% | [2] 4.1% | [3] 17.4% | [4] -63.5% | [5] 7.35% | [6] 21.4%

CC(=O)OC12C3C4C1C1C2C3C41OC(C)=O (stereo unspecified)
inactive: [1] -4.95% | [2] 11.8% | [3] -24.1% | [4] 0.9% | [5] -16.4% | [6] -7.5%

COC(=O)C(=O)C(C(=O)C=C(C)C)C(=O)C(=O)Nc1cccc(C(C)=O)c1 (stereo unspecified)
inactive: [1] -18.4% | [2] -8.25% | [3] -14.7% | [4] 16.4% | [5] -13.2% | [6] -26.2%

CC1(C)CC(C2CC(C)(C)CC(C)(C)[C@H]2O)[C@@H](O)C(C)(C)C1 (stereo partly specified)
inactive: [1] -17.3% | [2] -2.3% | [3] -2.1% | [4] -13.2% | [5] -25.8% | [6] -19.9%

O=C(OC1C#CCSCC#C/C=C\1)c1cnc2ccccc2n1 (stereo unspecified)
inactive: [1] -34% | [2] -13.4% | [3] -24.3% | [4] -11.2% | [5] -2.55% | [6] -23%

CCc1ccccc1OCC(O)CO (stereo unspecified)
inactive: [1] -21.9% | [2] -2.45% | [3] -6.2% | [4] -11.5% | [5] -8.85% | [6] 27.8%

CCC(CC)CCC(=O)CC(C)C
inactive: [1] 23.9% | [2] -3.5% | [3] -15.6% | [4] 5.5% | [5] -19% | [6] 7.1%

Nc1cc(CO)cc(Nc2c3ccccc3nc3ccccc23)c1
inactive: [1] 26.8% | [2] 7.35% | [3] -30.8% | [4] -6.95% | [5] 0.65% | [6] 48.5%

C1CSCCCSCCSCCCSC1
inactive: [1] -15.1% | [2] -9.45% | [3] 3.6% | [4] 5.3% | [5] 0.2% | [6] 4.45%

CC1=CC2(C)OC3C(=O)N(c4ccc(Cl)cc4)C(=O)C3C2N=C1 (stereo unspecified)
inactive: [1] -7.65% | [2] -22.9% | [3] -24% | [4] 9.6% | [5] -20.1% | [6] -3.35%

O=C1c2ccc([N+](=O)[O-])cc2C(=O)N1CCBr
inactive: [1] 27.4% | [2] -13.2% | [3] 16.6% | [4] -10.2% | [5] 31.7% | [6] 13.1%

Cc1cccc(-c2nnc(-c3cccc4ccccc34)o2)c1
inactive: [1] 8.8% | [2] -28.8% | [3] 43.8% | [4] 14.3% | [5] 26.5% | [6] 13.4%

Clc1ccc(-c2nc3ccccc3cc2N2CCCCC2)cc1
inactive: [1] 26.4% | [2] 1.45% | [3] 12.3% | [4] -38.5% | [5] -1.15% | [6] -7.7%

CCOC(=O)C(C)(NC(=O)c1ccc(NCc2ccc3nc(NC(=O)c4ccccc4)nc(NC(=O)c4ccccc4)c3c2)cc1)C(=O)OCC
inactive: [1] -4.1% | [2] -24% | [3] 7.5% | [4] -24.1% | [5] -16.5% | [6] -8.45%

NC(=O)c1cc([N+](=O)[O-])cnc1Sc1ncccn1
inactive: [1] 40.8% | [2] 14.9% | [3] 21.7% | [4] 18.2% | [5] 29.9% | [6] 44.6%

Cc1cccc(C)c1NC(=O)N(Cc1ccccc1)Cc1ccccc1
inactive: [1] 1.65% | [2] 15.2% | [3] 20.6% | [4] -2% | [5] 36.7% | [6] 30.6%

CCC1(C)NN=C2C(=CC=C3NNC(C)(CC)N32)n2cccc21 (stereo unspecified)
inactive: [1] 36.9% | [2] 8.8% | [3] -19.1% | [4] 3.5% | [5] -2.65% | [6] 26.4%

O=C(Nc1nc2ccccc2n1Cc1ccc(Cl)cc1)C(=O)NC12CC3CC(CC(C3)C1)C2
inactive: [1] -9% | [2] -24.5% | [3] 1% | [4] -0.6% | [5] 6.8% | [6] -8.6%

NC(=O)N=Nc1ccc(Br)cc1
inactive: [1] 9.8% | [2] 7.05% | [3] -7.85% | [4] -11.7% | [5] -3.55% | [6] 18.3%

O=C(O)Cc1c(O)ccc2ccccc12
inactive: [1] -32.7% | [2] -16.3% | [3] -34.5% | [4] -29.8% | [5] -38.6% | [6] -3.7%

O=C(CCCn1cnc([N+](=O)[O-])n1)NCCCn1ccnc1[N+](=O)[O-]
inactive: [1] -26.2% | [2] -19.7% | [3] -26.1% | [4] -3.45% | [5] -34.8% | [6] -7.8%

Clc1cccc(-c2sc(-c3cccs3)cc2Cc2cccs2)c1
inactive: [1] -42.8% | [2] -39.8% | [3] -29.4% | [4] 2.2% | [5] -9.2% | [6] -14.5%

COC(=O)Nc1nc2ccccc2n1-c1ccccc1
inactive: [1] 18.9% | [2] 2.85% | [3] 10.6% | [4] 14.2% | [5] 16.4% | [6] 17.5%

Cc1cc(=O)n(-c2c(C)cccc2Cl)c(/C=C(\O)c2ccncc2)n1
inactive: [1] 4.25% | [2] -2.65% | [3] 3.8% | [4] 8.3% | [5] 4.15% | [6] 2.85%

C/C=C/C1OCC(C)([N+](=O)[O-])CO1 (stereo unspecified)
inactive: [1] 23.5% | [2] 10.1% | [3] 19.4% | [4] 12.5% | [5] -1.35% | [6] 31.1%

N#CC1NCNC1N (stereo unspecified)
inactive: [1] 0.2% | [2] 0.65% | [3] -6.6% | [4] 1.15% | [5] -1.25% | [6] -16.8%

O=C(O)CS(=O)(=O)O
inactive: [1] 11.2% | [2] 0.45% | [3] -4.3% | [4] 5.3% | [5] 0.75% | [6] 5.55%

Cn1c(=S)[nH]c2cc(Cl)c(Cl)cc21
inactive: [1] 17.4% | [2] -3.05% | [3] 0.55% | [4] -21.7% | [5] -14.7% | [6] 20.4%

CCc1nnc(CC)n1NC(=O)Nc1ccc(C)cc1
inactive: [1] -5.1% | [2] -14.5% | [3] -3.75% | [4] 7.05% | [5] -7.65% | [6] 1.25%

CN1C(=O)CC2(C)c3cc(O)cc(Br)c3N(C)C12 (stereo unspecified)
inactive: [1] 6.6% | [2] -10.5% | [3] 8.45% | [4] 10.5% | [5] -6.25% | [6] 17.7%

Fc1ccc(N=C2c3ccccc3-c3ccccc32)cc1
inactive: [1] 6.35% | [2] -1.9% | [3] -0.25% | [4] 5.3% | [5] 1.65% | [6] 1.15%

CCCCCCCCCCCCCCCCO
inactive: [1] -14.4% | [2] -14.2% | [3] -13.6% | [4] -16.3% | [5] -15.2% | [6] -12.4%

CN1C(=O)C(=C2CCCCC2)SC1=S
inactive: [1] 0.55% | [2] 7.8% | [3] -11.6% | [4] -4.3% | [5] 2.8% | [6] 2.15%

COC(=O)C1C(=O)CC(C)(O)C(C(=O)OC)C1c1ccc(N(C)C)cc1 (stereo unspecified)
inactive: [1] -10.5% | [2] 19.9% | [3] 7.7% | [4] 53% | [5] 15.1% | [6] -25.4%

COc1ccc2c(c1)CC1=C2CCC2(C)C(=O)CC=C12 (stereo unspecified)
inactive: [1] 11.7% | [2] -8.35% | [3] -7.65% | [4] 11.8% | [5] 4.5% | [6] 4.85%

Cc1cc(=O)oc2c(CNC(Cc3ccccc3)C(=O)O)c(O)ccc12 (stereo unspecified)
inactive: [1] -39.4% | [2] -40.6% | [3] -24.3% | [4] -21.1% | [5] -22.1% | [6] -69%

COC1(OC)C2(Cl)C(Cl)=C(Cl)C1(Cl)C1CCCCC12 (stereo unspecified)
inactive: [1] 12.7% | [2] 11.1% | [3] 15.5% | [4] -57% | [5] -5.15% | [6] 2.3%

O=C(O)C(c1ccccc1)C1(O)CC2CCC1C2 (stereo unspecified)
inactive: [1] -38% | [2] -45.5% | [3] -36.6% | [4] -10.7% | [5] -56% | [6] -54.5%

Cc1ccc(S(=O)(=O)Oc2cccc(Br)c2)cc1
inactive: [1] 8.25% | [2] -1.25% | [3] 21.9% | [4] -17.4% | [5] -1.1% | [6] 7.55%
